Measurements published in PubChem BioAssay (NCATS).
Inconclusive results are not listed. Activity calls are given as the source filed them. Calls come from the whole dose curve; as a rule, active = well fitted curve in the direction sought with a large enough effect; inconclusive = small, poorly fitted or top-dose-only effect, or another doubt; inactive = no such curve, though single readings can be large; an effect the other way counts as inactive or inconclusive.

Legend:
[1] = molecular target: Rap guanine nucleotide exchange factor 3 (Homo sapiens) (UniProt O95398); experiment: Confirmatory qHTS for antagonist of cAMP-regulated guanine nucleotide exchange factor 3 (EPAC1) (AID 1645880); details: EPAC1 Rap1B-BODIPY-GDP exchange, fluorescence; activity, negative = inhibition: at 115 µM (top of the series); note: nearly all actives have a fitted effect of over 55% in size; note: potency is the fitted concentration of half-maximal effect;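 for activity, negative = inhibition: plate controls were DMSO only for no effect and full effect of the ATA control for full effect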
Sequence of Rap guanine nucleotide exchange factor 3 (Homo sapiens) (O95398 whole entry, looked up): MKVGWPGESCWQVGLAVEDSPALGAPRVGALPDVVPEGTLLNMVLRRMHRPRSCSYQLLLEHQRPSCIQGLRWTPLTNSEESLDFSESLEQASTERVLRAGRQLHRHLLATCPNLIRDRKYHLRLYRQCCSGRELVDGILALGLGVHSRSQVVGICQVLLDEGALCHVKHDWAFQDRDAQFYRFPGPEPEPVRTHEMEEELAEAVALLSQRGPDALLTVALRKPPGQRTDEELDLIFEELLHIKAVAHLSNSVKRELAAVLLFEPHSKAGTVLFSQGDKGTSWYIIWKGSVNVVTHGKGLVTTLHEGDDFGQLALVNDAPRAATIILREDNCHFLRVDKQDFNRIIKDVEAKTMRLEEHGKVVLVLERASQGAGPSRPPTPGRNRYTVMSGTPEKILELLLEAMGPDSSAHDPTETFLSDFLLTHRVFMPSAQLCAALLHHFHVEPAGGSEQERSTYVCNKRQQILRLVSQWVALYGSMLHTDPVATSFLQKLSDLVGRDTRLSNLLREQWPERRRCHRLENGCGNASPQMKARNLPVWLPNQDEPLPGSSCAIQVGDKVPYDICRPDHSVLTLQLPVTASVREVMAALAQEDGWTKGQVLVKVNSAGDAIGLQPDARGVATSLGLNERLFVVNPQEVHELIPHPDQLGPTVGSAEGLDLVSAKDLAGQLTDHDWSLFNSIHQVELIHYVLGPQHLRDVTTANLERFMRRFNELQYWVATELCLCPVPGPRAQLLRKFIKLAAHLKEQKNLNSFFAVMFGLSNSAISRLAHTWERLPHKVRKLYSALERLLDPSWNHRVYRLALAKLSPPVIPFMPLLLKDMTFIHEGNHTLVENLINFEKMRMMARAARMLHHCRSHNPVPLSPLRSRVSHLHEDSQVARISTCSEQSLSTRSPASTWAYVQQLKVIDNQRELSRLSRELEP
Procedure, shortened: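 Nucleotide exchange uses 100 nM EPAC1, 250 nM RAP1B-BODIPY-GDP and 50 uM GDP, with compounds in a concentration-titration series. After 5 min at room temperature, fluorescence (480 nm ex/540 nm em) is read every 5 min for 30 min. Data are normalized to control ATA and DMSO.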

[2] = molecular target: Rap guanine nucleotide exchange factor 3 (Homo sapiens) (UniProt O95398); experiment: Confirmatory qHTS for agonist of cAMP-regulated guanine nucleotide exchange factor 3 (EPAC1) (AID 1645881);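 note: EPAC1 catalysed release of BODIPY-GDP from Rap1B seen as fluorescence loss; 100% = effect of cAMP agonist control; nearly all actives have a fitted effect of over 75% in size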
[3] = molecular target: Rap guanine nucleotide exchange factor 3 (Homo sapiens) (UniProt O95398); experiment: Counterscreen qHTS for antagonist of cAMP-regulated guanine nucleotide exchange factor 3 (EPAC1) (AID 1645888);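 note: fluorescence loss as bound BODIPY-GDP is released from Rap1B; % of control where 0% means no effect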
Procedure, shortened: (§1)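 Rap1B-BODIPY-GDP 250 nM + GDP 50 uM; cpds 7-pt, final 9.74 nM–152 uM (activator mode) or from 7.32 nM upwards (inhibitor mode); RT; FI 480/540 nm at 5 and 30 min, then ± cAMP, reread.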

[4] = molecular target: Rap guanine nucleotide exchange factor 3 (Homo sapiens) (UniProt O95398); experiment: Counterscreen qHTS for agonist of cAMP-regulated guanine nucleotide exchange factor 3 (EPAC1) (AID 1645889); note: % of control where 0% means no effect; nearly all actives have a fitted effect of over 40% in size
Procedure, shortened: as §1

COc1ccc(-c2noc(CN(C(=O)c3c(-c4ccccc4Cl)noc3C)C(C)C)n2)cc1
inactive: Potency [1] | Potency [2] | Potency [3] | Potency [4]

CC1CN(c2nc3ccccc3cc2-c2ccccc2)CC(C)O1 (stereo unspecified)
inactive: Potency [1] | Potency [2] | Potency [3] | Potency [4]

O=C(O)Cc1ccc(NC(=O)C(c2ccccc2)c2ccccc2)cc1
inactive: Potency [1] | Potency [2] | activity change, negative = inhibition [3] -6.7% [at 30.8 µM] | activation [4] 5.55% [at 30.8 µM]

O=C(O)c1cnn(-c2nc(-c3ccc(Cl)c(Cl)c3)cs2)c1C(F)(F)F
inactive: Potency [2] | Potency [3] | Potency [4]
active: Potency [1] 75.7 µM

COC(=O)c1ccc2nc(C3CCCCC3)c(Cc3ccccc3)n2c1
inactive: Potency [1] | Potency [2] | activity change, negative = inhibition [3] 6.26% [at 30.8 µM] | activation [4] 9.29% [at 30.8 µM]

COC(=O)c1ccc2nc(-c3ccc(F)cc3)c(Cc3cccc(F)c3)n2c1
inactive: Potency [1] | Potency [2] | Potency [3] | Potency [4]

Cc1ccc(CN(Cc2ccco2)C(=O)c2ccco2)cc1
inactive: Potency [1] | Potency [2] | activity change, negative = inhibition [3] -4.7% [at 30.8 µM] | activation [4] 27.7% [at 30.8 µM]

CCC(=O)OC1CC(C)N(C(=O)c2ccccc2)c2ccc(C)cc21 (stereo unspecified)
inactive: Potency [1] | Potency [2] | Potency [3] | Potency [4]

CC(OC(=O)c1ccccc1Oc1ccccc1)C(=O)NC1CC1 (stereo unspecified)
inactive: Potency [1] | Potency [2] | Potency [3] | Potency [4]
